In the supplement of paper PMC6555819 one finds PBM binding z-score data, which are given here for 40 sequences.

The subject of the test is VDR:RXRa (NR concentration 270 nM, RXRa partner concentration 90 nM). As to the kind of experiment: PBM binding z-score (relative to random genomic background probes); higher = stronger binding; sequences stand for … in GC…GCGATTGACAGCGTAGAATGAAGG
The method, then: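 Protein-binding microarray (Agilent 4x180K custom design, double-stranded 60-nt probes: 5' GC cap, 34-nt variable region, 24-nt constant primer region; full probe sequence given). Purified or IVT nuclear receptor:RXRα heterodimers (3:1 NR:RXRα, mostly 270:90 nM) or homodimers were incubated for 1 h in PBS with 2% milk and no ligand, then detected with Alexa488 antibodies. Fluorescence from o1-orientation probes (~5 replicates averaged) was converted to z-scores against 500 random hg19 background probes. Variable regions are seed direct-repeat (DR0–DR5) sites, all their single-nucleotide variants and half-site ablations.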
Turning to CCTACTCGGCCAAAGGTCATTGATTCCAATGCTC, the PBM binding z-score is 4.8.
In the case of GCGACTAGGGCAAAGCAGGTTACCATAAGGTTGG, the PBM binding z-score is -0.209.
As for GCTGCCAGGTCAGGTTGGTCAGCTAACGGGTACG, the figure is 1.03; as for AGAACGAGAGCACGCTGAGTTGATAGCAGAGTAG, -0.462; as for ACAGACAAGTGATGAAGGTAACTCAGGCTATCAT, -0.0224.
As for CCTGCTAGGTCAATGGTCACCTAAAGCAGCTCGC, the figure is 1.45; as for CAGCCTAGGTCAGGCCCAGTATAGGAGGAACGTT, -0.208; as for ATATGTAGGTTACATCCGGGTAATTCAGGCTATG, 0.536.
As for GCGACTGGGGCAAAGCAGGTTGCCATAAGGTTGG, the figure is -0.612.
In turn, CGTCAAAGTTCAAGGTAACTTAACAGAAAGCAGC returned a PBM binding z-score of 3.73.
Sequence AGTCAACGTTCAGGACGAGGTAACGTAAAGCACG had a PBM binding z-score of -0.317.
For TCATATAGGTAAAGGTGAAAGTAGAACGATATGA the value was 1.01.
As for ATATGTAGGTTACATCCGGGTCATTGAGGCTATG, the figure is 5.02; as for CGTCCAAGGTCAGAGAGGTCGGTGAATGCCGAGT, 6.24; as for ACAGACAGGTGAGTGAAGGTAACCCAGCTGGACG, -0.336.
As for CATACAGGGTCAGCTATGCCAGAGTAGGGACGGC, the figure is 2.78; as for AAGACAGGGTCATCGTAGGCCAGAGTACGCACAG, 5.14.
In turn, CCTTACAGGTCACTGACAGGTTATAGCATTTGGA gave a PBM binding z-score of 3.8.
For CCTATTAGTTGACCATAAGAGCAACCGAAGCTCG the value was 1.06.
As for CGTCCCAGGTCAAAGGTCAGTGAAGAGATGACGG, the figure is 6.07; as for CCTTACGGGTCACGAGGTTATATCACGACGAGCG, 5.38.
For TCTTGTAGATCAACAGTAGGTTAAGAAAGATCGA the value was 0.333; for CGAACTAGGCCAAGGACAGTGAATCTCCGCACGC, -0.579.
As to TCTGCTAGGTCAATTGGTCAGCTAACGAGCTGCC, the PBM binding z-score worked out at 0.925.
As for TCTTGTAGATCAACAGGAGGTGAAGAAAGATCGA, the figure is 0.032.
As for CGTCCAAGGTCAGAGAGGCCAGTGAATGCCGAGT, the figure is 5.4; as for TTACCAAGGTGGAAGGTCGTTGATGCACGCCTTG, 0.464.
TCTATTAGTTGCTTAGGGCAACCGAAACAGCGGA gave a PBM binding z-score of 0.49.
For AGAATGAGGTTATTAAGATAAGGGAATTGCGGTC the value was 1.3; for CGTCCAAGGTCATAGGCGGTCAGTGAAGACAGAT, 4.7.
As for GCAGACAGGTGATACGCAGGTAACTCAGGGTGGC, the figure is -0.655; as for ACTAGCAGGCCAAGTTTGGGACACTCAAACAAAG, -0.55.
In turn, TCTTGTAGATCAAAGGTGAAGAAAGCCGAAGCCT yielded a PBM binding z-score of 0.74.
Sequence CAAACTAGGTCACAGAGGTCAGAGTCCGTGCGTA gave a PBM binding z-score of 7.34.
Turning to CCTTACCGGTCACGAGGTTATAGCACGACGAGCG, the PBM binding z-score is 2.17.
For TAGCTTAGGTCAGATCGGGCCAGTATACGCTATA the value was 0.872.
For CCAACTGGGCCAAGGTCATTGATCAGTCAAAGCA the value was 3.1; for TGAATGAGGTTAAAGATCAGGGAACGTGGCGTCG, 1.99; for ATCTCTGGGTAAAGATAGTTCAGTGAATGCAAAT, 0.896.
As for GCAGACGGGTGAAACGCAGGTAACTCAGGGTGGC, the figure is -0.555.
